Laboratory results: the supplement of paper PMC6555819

Columns and labels:
Test in all cases: PBM binding z-score (relative to random genomic background probes); higher = stronger binding; sequences stand for … in GC…GCGATTGACAGCGTAGAATGAAGG
[1] = system: RARb homodimer (NR concentration 270 nM)
Outline: (§1)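 Binding z-scores take random background probes as their reference. They come from custom Agilent 4×180K protein-binding microarrays incubated 1 h with ligand-free nuclear receptor dimers, with antibodies against each partner (one per run) detecting binding. Scanned fluorescence was regression-normalized.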

[2] = system: RARg:RXRa (NR concentration 270 nM, RXRa partner concentration 90 nM)
Outline: as §1

[3] = system: RARg homodimer (NR concentration 270 nM)
Outline: as §1

[4] = system: RXRa DBDmut IVT, anti-RXR (DBD mutation: RXRa K156A/R161A, NR concentration 90 nM)
Outline: as §1

[5] = system: RXRa homodimer (NR concentration 180 nM)
Outline: as §1

[6] = system: THRa:RXRa (NR concentration 90 nM, RXRa partner concentration 90 nM)
Outline: as §1

[7] = system: THRa homodimer (NR concentration 90 nM)
Outline: as §1

[8] = system: VDR homodimer (NR concentration 270 nM)
Outline: as §1

Row | Sequence | PBM binding z-score [1] | PBM binding z-score [2] | PBM binding z-score [3] | PBM binding z-score [4] | PBM binding z-score [5] | PBM binding z-score [6] | PBM binding z-score [7] | PBM binding z-score [8]
1 | GCTTGTAGATCAAGGCTAAGAAAGACTAAGCTAA | -0.854 | -0.533 | -0.429 | -0.427 | -0.497 | -0.5 | -1.37 | -0.708
2 | CGAACTAGGTCAGAACACGACAGTGAAGGATGAT | 1.84 | 2.55 | 3.06 | 0.593 | 1.39 | 1.31 | 0.186 | -0.122
3 | CCTTACGGGTCACGAGATTATAGCACGACGAGCG | 2.95 | 5.47 | 5.3 | 1.95 | 5.8 | 2.82 | 0.216 | 0.718
4 | CGACCAAGGTCAGAGAGGTCAGTGAATGCCGAGT | 5.37 | 6.34 | 7.04 | 3.34 | 5.82 | 4.15 | 2.11 | 5.63
5 | CGTCCAAGGTCAGTGCTAGGTCAGTGAAAGCATT | 4.72 | 6.51 | 6.07 | 2.72 | 4.15 | 3.98 | 2.41 | 2
6 | AGTCAAAGATCAGGACGAGGTAACGTAAAGCACG | -0.273 | 0.544 | 0.425 | -0.798 | 0.431 | 2.27 | 1.16 | -0.321
7 | CGTCCAAGGTCAGAGAGGTCAGTGCATGCCGAGT | 5.13 | 6.03 | 6.95 | 3.49 | 5.11 | 4.21 | 2.91 | 6.02
8 | AGAATGAGGTTAAGATCAGGGCAACAGAATACAT | 2.23 | 3.86 | 1.76 | 1.17 | 2.78 | 3.57 | 1.44 | 0.984
9 | ACTCGGAGGACAAAGGTCGGAGCTACGCCAGTGA | 2.12 | 3.28 | 1.75 | 0.784 | 2.2 | 1.98 | 0.0146 | 0.22
10 | AGTCAAAGTTCAGGACGAGGTATCGTAAAGCACG | 2.81 | 4.03 | 4.67 | 2.93 | 2.81 | 2.54 | 0.691 | 2.06
11 | TCATATAGGTAAATGCTAGGTGAAAGTTCGATCT | 1.2 | 0.926 | 0.552 | 1.97 | 1.35 | 1.75 | 0.835 | 0.742
12 | TCGAGTAGGTTATTCGGGGCATTCAGCCAACATA | 0.766 | 0.44 | 0.448 | 0.744 | 0.31 | 2.61 | 0.314 | 0.9
13 | GATATTAGTTGAAAGGGCAACCGAATGATTCTCG | 2.28 | 1.73 | 1.61 | 1.04 | 1.58 | 0.705 | 0.0377 | 0.787
14 | TCTGCTAAGTCAACGATGGTCAGCTAATCTGCTA | -0.66 | -0.413 | -0.169 | -0.0661 | -0.206 | -0.52 | -1.37 | -1.4
15 | GCAGACAGGTGAAACGCAGGTAACTAAGGGTGGC | 0.042 | 0.719 | 0.208 | -0.64 | 0.593 | 1.15 | -0.719 | -0.867
16 | ACTAGCAGGCCACGGGTCACTCAAGATTAGTCCG | 2.64 | 2.22 | 2.04 | 0.0998 | 2.18 | 1.85 | 0.298 | 0.215
17 | CCTATTAGTTGACCATAATGGCAACCGAAGCTCG | 0.786 | 0.589 | 0.606 | 0.918 | 0.421 | 0.384 | 0.631 | 1.12
18 | ACAGACAGGTGATGAAGGTAACACAGGCTATCAT | 0.929 | 0.674 | 0.747 | -0.108 | 0.817 | 0.695 | 0.246 | 0.22
19 | ACATGTAGGTTAAGGGTCATTCAGGTTGGTTCGC | 3.49 | 4.68 | 3.24 | 2.73 | 5.95 | 3.42 | 2.01 | 4.91
20 | AGAATGAGGTTATTGAGATCAGGGAATTGCGGTC | 1.07 | 1.43 | 0.831 | 2.21 | 2.16 | 2.45 | 1.01 | 1.28
21 | CAGCCTAGGTCAGGACCAGTATAGGAGGAACGTT | 1.97 | 2.81 | 3.89 | -0.0885 | 1.7 | 1.94 | 0.463 | -0.0387
22 | TGTCAAAGTTCAAAGGTAACGCAAGTATCCACAC | 3.97 | 6.5 | 6.22 | 4.42 | 7.38 | 3.23 | 0.0532 | 4.37
23 | CGACCAAGGTCAATGCTAGGTCAGTGAAAGCATT | 4.82 | 7.46 | 6.84 | 3.44 | 5.73 | 4.18 | 2.25 | 2.89
24 | TCTTGTTGATCAATAGAGGTTAAGAAAGTGCGCT | 1.09 | 0.58 | 0.28 | 0.766 | 1.48 | 1.58 | -0.22 | 0.411
25 | TCTAGTTGGTCAAAGGTCGCACACTCGAAATGCG | 3.14 | 4.78 | 2.91 | 1.27 | 5.6 | 2.48 | 0.836 | 1.26
26 | CCTCGGAGGACAGAAGGACAGAGCTGTCCGCTTT | 0.278 | -0.0569 | 0.674 | -0.277 | -0.555 | 0.672 | -0.622 | -0.357
27 | AGAATGAGGTTATACGTAGATCAGGGCAGAAAGT | 1.33 | 1.72 | 1.08 | 1.89 | 2.36 | 2.43 | 1.05 | 1.47
28 | GCGACTGGGTCAAAGCAGGTTACCATAAGGTTGG | 2.76 | 3.65 | 3.32 | 0.713 | 3.11 | 4.65 | 0.279 | 0.45
29 | CAAACTAGGTCGAGAGGTCAAAGTCCGCTTCCCG | 4.73 | 5.98 | 5.09 | 2.17 | 6.17 | 3.62 | 1.8 | 3.99
